For 6 compounds, growth results are on record in PubChem BioAssay (NCI).

Among the test systems are SK-MEL-2 melanoma; EKVX NSCLC; SN12C renal; TK-10 renal; ACHN renal; CAKI-1 renal; A498 renal; CCRF-CEM leukemia; MOLT-4 leukemia; SR leukemia; RPMI-8226 leukemia; OVCAR-8 ovarian; OVCAR-5 ovarian; OVCAR-4 ovarian; SK-OV-3 ovarian; IGROV1 ovarian; OVCAR-3 ovarian; HS 578T breast; NCI/ADR-RES ovarian.
Common to all, as to assay: NCI-60 one-dose screen, 48 h (100 = growth as untreated, 0 = no growth, -100 = all killed)
Holding throughout (conditions): 10 µM unless noted

The panel holds about 83,000 compounds, 20% with a hit somewhere; the sample as a whole holds those more often.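 Interpretation: 100, growth as untreated; towards 0, rising growth inhibition; 0, no net growth; 0 to -100, cell death. Compounds scoring below 10 were considered active.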 Values without a mark were called inactive. Calls of active or inactive are those of the source.

On to `CCC(=C(c1ccc(OCCN(CC)CC)cc1)c1ccc(OCCN(CC)CC)cc1)c1ccc(Cl)cc1`, for which the growth in the assay with SK-MEL-2 melanoma is -44.9% (active); in the assay on EKVX NSCLC it was 77.1%; in the assay on SN12C renal it was -77% (active); in the assay with TK-10 renal it was -79.3% (active); with ACHN renal it was -90.2% (active); in the assay on CAKI-1 renal, -89.4% (active). The growth was 43.3% in the assay with A498 renal; -65.3% (active) with CCRF-CEM leukemia; -60.1% (active) in the assay on MOLT-4 leukemia; -39.7% (active) in the assay on SR leukemia; -48.5% (active) in the assay with RPMI-8226 leukemia; -49.8% (active) in the assay with OVCAR-8 ovarian. Moreover, the growth is -52.8% (active) in the assay with OVCAR-5 ovarian; -38.9% (active) with OVCAR-4 ovarian; 55.4% with SK-OV-3 ovarian; -78.6% (active) in the assay on IGROV1 ovarian; -72.2% (active) with OVCAR-3 ovarian; -44.3% (active) in the assay with HS 578T breast. Also, the growth in the assay on NCI/ADR-RES ovarian was -33.1% (active).
As for `CCOC(=O)/C=C1\S/C(=N\Nc2cc(=O)[nH]c3ccc(OC)cc23)N(c2ccccc2)C1=O`, the growth in the assay on SK-MEL-2 melanoma was 106%; in the assay with EKVX NSCLC it was 106%; with SN12C renal it was 96.8%; in the assay with TK-10 renal it was 117%; in the assay with ACHN renal, 96.8%; in the assay with CAKI-1 renal it was 88.5%. For the same compound, the growth with A498 renal was 112%; in the assay with CCRF-CEM leukemia it was 65.1%; with MOLT-4 leukemia, 95.4%; with SR leukemia, 50.4%; in the assay on RPMI-8226 leukemia it was 87.2%; in the assay on OVCAR-8 ovarian, 98.7%. The growth was 106% in the assay with OVCAR-5 ovarian; 82.7% in the assay on OVCAR-4 ovarian; 104% in the assay on SK-OV-3 ovarian; 92.2% in the assay on IGROV1 ovarian; 95.8% in the assay with OVCAR-3 ovarian; 103% in the assay with HS 578T breast. The growth in the assay with NCI/ADR-RES ovarian is 104%.
In the case of `COC12C=C/C(=C(/C(=O)OCc3ccccn3)C(=O)CCCCCCCCC3(OC)C=C/C(=C(/C(=O)OCc4ccccn4)C(=O)CCCCCCCC1)O3)O2`, the growth with SK-MEL-2 melanoma is 10.8%; in the assay with EKVX NSCLC, -9.9% (active); with SN12C renal it was -22.2% (active); in the assay with TK-10 renal, 4.32% (active); with ACHN renal, -14.9% (active); in the assay on CAKI-1 renal, -4.53% (active). For the same compound, the growth is -86.3% (active) with A498 renal; 0.645% (active) in the assay with CCRF-CEM leukemia; 0.868% (active) in the assay with MOLT-4 leukemia; -9.81% (active) in the assay on SR leukemia; -14.8% (active) in the assay with RPMI-8226 leukemia; 16.8% in the assay with OVCAR-8 ovarian. For the same compound, the growth in the assay with OVCAR-5 ovarian is 34.9%; in the assay on OVCAR-4 ovarian it was 28.8%; in the assay with SK-OV-3 ovarian it was 46.3%; in the assay on IGROV1 ovarian it was -39.1% (active); in the assay on OVCAR-3 ovarian, -36.3% (active); in the assay on HS 578T breast, 49.7%. Further, the growth in the assay on NCI/ADR-RES ovarian was 7.96% (active).
On to `CCCCCCCCCCCCCC[n+]1ccc2c(C)c3c(c(C)c2c1)c1cc(O)ccc1n3CC`, for which the growth with SK-MEL-2 melanoma was -81.6% (active); in the assay on EKVX NSCLC, -34.5% (active); in the assay with SN12C renal, -74.9% (active); with TK-10 renal, -46.6% (active); with ACHN renal it was -25.3% (active); in the assay on CAKI-1 renal it was 31.4%. Further, the growth in the assay with A498 renal is -19.8% (active); with CCRF-CEM leukemia, -16% (active); in the assay with MOLT-4 leukemia, -44.5% (active); in the assay on SR leukemia, -52.5% (active); with RPMI-8226 leukemia it was -51.5% (active); with OVCAR-8 ovarian, -43.4% (active). In addition, the growth in the assay with OVCAR-5 ovarian is -60.9% (active); with OVCAR-4 ovarian, -59.8% (active); in the assay with SK-OV-3 ovarian, -19% (active); in the assay on IGROV1 ovarian it was -75.6% (active); in the assay on OVCAR-3 ovarian, -95.3% (active); with NCI/ADR-RES ovarian it was 59.9%.
For the compound `CC(C)C(=O)Nc1ncc(C(=O)NCCN(Cc2ccccc2)C(=O)c2ccc(S(=O)(=O)Nc3ccccc3)cc2)s1`, the growth is 97.8% with SK-MEL-2 melanoma; 97.6% in the assay on EKVX NSCLC; 91.4% in the assay on SN12C renal; 100% in the assay with TK-10 renal; 101% with ACHN renal; 92.4% in the assay on CAKI-1 renal. Moreover, the growth in the assay with A498 renal was 87.7%; in the assay with CCRF-CEM leukemia, 96.2%; in the assay on MOLT-4 leukemia, 75.1%; in the assay on SR leukemia it was 100%; in the assay with RPMI-8226 leukemia it was 97.6%; in the assay with OVCAR-8 ovarian it was 102%. Besides, the growth is 97.7% in the assay with OVCAR-5 ovarian; 112% in the assay on OVCAR-4 ovarian; 110% in the assay on SK-OV-3 ovarian; 105% in the assay on IGROV1 ovarian; 106% with OVCAR-3 ovarian; 87.1% with HS 578T breast. The growth with NCI/ADR-RES ovarian is 101%.
For the compound `C=CCn1c(SCC(=O)Nc2ccc(C(=O)/C=C/c3cc(OC)c(OC)c(OC)c3)cc2)nnc1-c1cc(-c2ccc(S(N)(=O)=O)cc2)nc2ccccc12`, the growth was 100% in the assay with SK-MEL-2 melanoma; 100% in the assay on EKVX NSCLC; 90.3% in the assay on SN12C renal; 141% in the assay on TK-10 renal; 93.8% in the assay with ACHN renal; 72.2% in the assay with CAKI-1 renal. Moreover, the growth in the assay on A498 renal was 97%; in the assay with CCRF-CEM leukemia, 29.5%; in the assay on MOLT-4 leukemia it was 59.7%; in the assay on SR leukemia, 28.1%; with RPMI-8226 leukemia, 4.9% (active); in the assay with OVCAR-8 ovarian, 57.2%. Also, the growth was 123% with OVCAR-5 ovarian; 83.7% in the assay with OVCAR-4 ovarian; 111% in the assay with SK-OV-3 ovarian; 80.4% in the assay on IGROV1 ovarian; 81.1% in the assay on OVCAR-3 ovarian; 108% with HS 578T breast. In the assay with NCI/ADR-RES ovarian, the growth is 103%.
